# Out of some 360,000 compounds screened, about 7,500 (2.1%) were called active. Roughly 20% stayed inconclusive and do not appear here. What follows is part of a selection rich in actives, with near analogues and random picks from the rest. Unmarked numbers belong to inactive results. The call rests on the fitted dose curve; in most records, active means well fitted inhibition curve with a large enough effect; inconclusive means small, poorly fitted or top-dose-only effect, or effect the other way; inactive means flat fitted curve, though single readings scatter.
# Assay: Nrf2 qHTS screen for inhibitors; further: nearly all actives have a fitted effect of over 60% in size
# Conditions: A549 ARE-Fluc reporter, luciferase luminescence, 18-24 h; series mostly up to 46 µM; activity change, negative = inhibition: at the top concentration
# Source text: NIH Molecular Libraries Probe Production Network [MLPCN]
# NIH Chemical Genomics Center [NCGC]
# Assay Provider: Shyam Biswal, Johns Hopkins University
# Nrf2 is a transcription factor that maintains cellular redox homoestasis and protects cells from xenobiotics. Nrf2 binds to the antioxidant response element (ARE) to induce gene expression of a broad spectrum of genes that encode for antioxidants. […] Finding a small molecule that act as an inhibitor of Nrf2 function would represent a novel therapeutic target that could lead to improvement in survival of patients undergoing chemo- and/or radio- therapy.
# This is the Nrf2 activity measured in the luminescent read.
# 1. Shibata, T., et al., Genetic Alteration of Keap1 Confers Constitutive Nrf2 Activation and Resistance to Chemotherapy in Gallbladder Cancer. Gastroenterology, 2008.
# 2. Sjoblom, T., et al., The consensus coding sequences of human breast and colorectal cancers. Science, 2006. 314(5797): p. 268-74.
# NCGC Assay Protocol Summary:
# A concentration-response assay was performed with A549 ARE_Fluc cells which are suspended in 5% FBS OPTI-MEM. Five uL were dispensed into 1536-well white TC-treated plate using the Kalypsys dispenser to achieve a density of 5000 cells/well in all columns except column 1. The plate is incubated at 37deg C at 5% CO2 for 2 hours before 23 nL of compounds are added with the Kalypsys pin tool equipped with a 1,536-pin array containing 10-nL slotted pins (FP1S10, 0.457-mm diameter, 50.8 mm long; V&P Scientific). The control compounds Budesonide and Staurosporine are both added at a concentration of 2mM and Budesonide is also added as a 1:10 titration, starting at 200uM, to achieve dose-response. After an 18-24 hour incubation at 37deg C at 5% CO2, 5ul of medium is added to column 1. Afterwards 1ul of 5x of CellTiter-Fluor (Promega) is added to every well. The plate is then incubated at 37deg C at 5% CO2 for 30 minutes before they are read on the ViewLux (Perkin Elmer) for a fluorescent read Ex=405(10)/Em=525(10) for a 3 second exposure, 2x binning, and high gain. Then 3 uL of 3x BugLite is dispensed into all wells and the plate is incubated at ambient room temperature for 15 minutes. Afterwards another ViewLux read is performed using the clear filter to get a luminescent read with the settings of 40 second exposure, 2x binning, and high gain. Cytotoxicity is assessed through the first fluorescent read and then biochemical activity against Nrf2 is measured in the luminescent read.
# On the % scale 0 is the no-effect control and ±100 the full control effect; potency means the concentration at half of the fitted maximal effect.
SMILES,Potency,"activity change, negative = inhibition"
Cc1c(Cl)cccc1NC(=O)CCS(=O)(=O)c1ccc2c(c1)oc(=O)n2C,–,-4.02% (inactive)
CC(=O)Nc1ccc(NC(=O)C2CCCN(S(=O)(=O)c3ccc(Cl)cc3)C2)cc1 (stereo not drawn),–,9.54% (inactive)
O=C(CCN1c2ccccc2Sc2ccccc21)Nc1ccccc1,–,-4.56% (inactive)
COCCOC(=O)c1[nH]c2c(c1C)C(=O)CC(c1ccc(OC)cc1)C2 (stereo not drawn),–,3.14% (inactive)
CCNC(=O)N1c2ccccc2Sc2ccccc21,–,2.6% (inactive)
CCCN(CCC)CCCNC(=O)Cn1ncc2c3ccccc3n(Cc3ccccc3)c2c1=O,–,13.4% (inactive)
Cc1ccc(C)c(N2CCN(C(=O)CN3C(=O)COc4ccc(S(=O)(=O)N5CCCCCC5)cc43)CC2)c1,–,6.28% (inactive)
CCOc1cc(N2CCOCC2)c(OCC)cc1NC(=O)COc1cccc2cccnc12,20.6 µM (active),–
Cc1cc(Br)ccc1NC(=O)c1sc2ncn(CC(=O)N3CCN(c4ccccn4)CC3)c(=O)c2c1C,18.4 µM (active),–
CC(C)Cn1c(=O)c2ccccc2n2c(-c3cccc(Cl)c3)nnc12,–,0.39% (inactive)
CC(C)Cn1c(N)c(C(=O)COC(=O)C2CCCN2C(=O)c2cccs2)c(=O)n(C)c1=O (stereo not drawn),–,-14.3% (inactive)
COc1ccc(S(=O)(=O)N2CCCCC2)cc1NC(=O)C1CC(=O)N(c2ccc3c(c2)OCCO3)C1 (stereo not drawn),23.1 µM (active),–
Cn1c2ccccc2c2c(C(=O)N3CCN(c4ccc(F)cc4)CC3)cn(C3CCCC3)c(=O)c21,25.9 µM (active),–
O=C1N(Cc2ccccc2)c2ccc(Cl)cc2C1(O)c1c[nH]c2ccccc12 (stereo not drawn),–,1.03% (inactive)
O=C(O)c1ccccc1/C=N/Nc1ccc(S(=O)(=O)Nc2ccc(Cl)cc2)cc1[N+](=O)[O-],–,-5.39% (inactive)
CC(=O)c1cccc(NC(=O)COc2ccc(S(=O)(=O)N3CCOCC3)cc2)c1,–,-4.98% (inactive)
CC1CCCCN1S(=O)(=O)c1ccc(C(=O)Nc2nnc(-c3cccs3)o2)cc1 (stereo not drawn),13 µM (active),–
CCCc1nc2sc3c(c2c(=O)n1NC(=O)CCCl)CCCC3,11.6 µM (active),–
CCOC(=O)c1c(C)n(S(=O)(=O)c2ccc(C)cc2C)c2ccc(NS(=O)(=O)c3ccc(C)cc3C)cc12,–,-14.8% (inactive)
Cc1ccc(S(=O)(=O)c2cn(Cc3ccccc3)c3cc(N4CCCC4)c(F)cc3c2=O)c(C)c1,–,-14.6% (inactive)
O=C(Nc1ccccc1C(=O)Nc1ccncc1)c1ccc([N+](=O)[O-])cc1,–,6.83% (inactive)
COc1ccc(S(=O)(=O)N2C[C@H]3CON(C)[C@H]3C[C@H]2c2cccc(Br)c2)cc1,–,-18.2% (inactive)
CC(=O)c1ccc(-c2nnc(CCC(=O)N(C)Cc3cnc4ccccn34)o2)s1,–,26.1% (inactive)
COc1ccc(C(=O)NC(=S)NNC(=O)CCc2ccccc2)cc1,7.31 µM (active),–

SMILES,Potency,"activity change, negative = inhibition"
Cc1noc(C)c1-c1ccc2ncnc(NCc3ccc(F)c(F)c3)c2c1,–,-20.5% (inactive)
COc1cc(CNCCSc2nnnn2C)ccc1OCc1ccc(Cl)cc1Cl,–,-13.7% (inactive)
CC[n+]1cc(C)ccc1/C=C/c1ccc(N(C)C)cc1,4.11 µM (active),–
O=S(=O)(c1ccccc1)N1CCc2ccccc21,–,-4.14% (inactive)
O=C(Nc1cccc(Cl)c1)OCc1ccccn1,–,12.3% (inactive)
NC(=O)C1(Nc2ccc(-c3ccccc3)cc2)CCCC1,–,8.22% (inactive)
Cc1cc(C(=O)OCC(=O)Nc2nccs2)c2ccccc2n1,–,19.8% (inactive)
COc1ccc(OC)c(/C=C/C(=O)c2ccc3c(c2)OCO3)c1,–,-2.43% (inactive)
Cc1ccc(CNC(=O)c2c(-c3ccccc3)noc2C)cc1,–,-5.27% (inactive)
Cc1nn(-c2ccccc2)c(C)c1NC(=O)COC(=O)c1cc(Cl)ccc1O,–,-12.6% (inactive)
O=S(=O)(Nc1ccc2nc(-c3cccc(Cl)c3)oc2c1)c1ccccc1,–,-21.7% (inactive)
Cc1ccc(S(=O)(=O)NCC2CCC(C(=O)N3CCOCC3)CC2)cc1 (stereo not drawn),–,2.72% (inactive)
Cn1c(=O)c(C(=O)O)nn(-c2ccccc2)c1=O,–,7.58% [at 9.27 µM]
COc1ccc(CNCCCNCc2ccc(OC)c(OC)c2)cc1OC,–,12.5% (inactive)
COc1cc(C(=O)NNC(=O)c2ccc(S(=O)(=O)N3CCCCC3)cc2)cc(OC)c1OC,–,-3.74% (inactive)
C/C(=N\NC(=O)Cc1ccc(Cl)cc1)c1ccccn1,3.26 µM (active),–
NS(=O)(=O)c1ccc(CCNc2nc(C(F)(F)F)nc3ccccc23)cc1,23.1 µM (active),–
Cc1ccc2nc(/C(C#N)=C\c3ccc(OC(=O)c4cccs4)cc3)[nH]c2c1,4.61 µM (active),–
Cc1ccc(Cn2c(C)c3cnn(CC(=O)NCCN4CCOCC4)c(=O)c3c2C)cc1,–,-21.8% (inactive)
O=S(=O)(Nc1ccc2nc(N3CCOCC3)sc2c1)c1ccccc1,–,11.5% (inactive)
Cc1cccc(NC(=O)Cn2cc(S(=O)(=O)Cc3ccccc3Cl)c3ccccc32)c1,–,-4.12% (inactive)
O=C(O)CSc1nccc2ccccc12,16.4 µM (active),–
Cc1c(CN2CC[C@@H](N3CCN(c4ccccn4)CC3)[C@H](O)C2)[nH]c2ccc(F)cc12,–,-6.24% (inactive)
COc1cccc(N2CCN(S(=O)(=O)c3cc(Br)cc4c3N(C(=O)C3CC3)CC4)CC2)c1,–,-6.76% [at 9.27 µM]
